Screens deposited in PubChem BioAssay by Broad Institute.
SIRT5 inh: blocks human SIRT5 desuccinylation of peptide; Q9NXA8; Purified SirT5, succinyl-peptide AMC, trypsin-coupled fluorescence; inhibition, % at 15 µM; 1.1% of 330,000 active; AID 652115; in the data active means inhibition above about 15%
DENV2 CPE: inhibitors of DENV2 cytopathic effect; 1.7% of 350,000 active; CPE inhibition, % at 9.99 µM; DENV2-infected cells, cytopathic effect rescue, plate reader; in the data active means CPE inhibition above about 20%, passing the limit was not always enough; tested in BHK-21 cells
PDI inh: inhibitors of human protein disulfide isomerase; P07237; PDI insulin aggregation turbidity, A650, 90 min; inhibition, % at 10 µM; 0.052% of 350,000 active; AID 588391;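 active means mean inhibition across replicates of 30% or more, whatever share of single replicates reach that level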
ERp5 block: blocks human ERp5 reductase activity on insulin | ERp5 insulin aggregation, absorbance 650 nm, 90 min | inhibition, % at 9.99 µM | 0.05% of 350,000 active | AID 651711;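 active means mean replicate inhibition above about 25%, with every replicate also reaching it, limit read from the data, passing the limit was not always enough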
Target sequence (Q15084 whole entry, looked up): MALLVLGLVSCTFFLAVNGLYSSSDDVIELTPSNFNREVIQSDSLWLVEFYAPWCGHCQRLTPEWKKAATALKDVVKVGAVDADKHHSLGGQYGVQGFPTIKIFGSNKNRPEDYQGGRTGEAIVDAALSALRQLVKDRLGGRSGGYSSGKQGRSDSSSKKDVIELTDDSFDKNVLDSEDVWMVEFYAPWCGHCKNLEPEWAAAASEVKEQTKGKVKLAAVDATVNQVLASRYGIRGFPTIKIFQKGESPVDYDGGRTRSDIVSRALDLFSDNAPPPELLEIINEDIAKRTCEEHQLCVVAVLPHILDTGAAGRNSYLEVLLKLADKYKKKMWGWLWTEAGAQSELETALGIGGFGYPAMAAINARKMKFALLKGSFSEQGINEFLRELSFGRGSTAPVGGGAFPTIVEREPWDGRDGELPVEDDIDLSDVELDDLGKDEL
Rtt109 Vps75: blocks Candida albicans Rtt109/Vps75 acetyltransferase activity | 0.16% of 330,000 active | inhibition, % at 34.9 µM | AID 540336 | purified Rtt109/Vps75, ThioGlo CoA-SH fluorescence, 4 h | Q5AAJ8;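 active means inhibition of at least 50% in every replicate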
A number is an active result; ! = a repeat was not active. The list is not random: actives were taken first. Their share in the collection is about 2.3%.

For CCCN1[C@H](C(=O)N(C)C)[C@@H](CO)[C@@H]2Cn3c(ccc(-c4ccccc4)c3=O)[C@@H]21 the results were SIRT5 inh inactive, DENV2 CPE inactive and ERp5 block inactive.
`O=C(C1CCOCC1)N1[C@@H](CO)[C@@H](c2ccccc2)C12CN(Cc1cccnc1)C2` gave SIRT5 inh inactive, DENV2 CPE inactive and ERp5 block inactive.
`COc1ccc(C#Cc2ccc([C@H]3[C@@H](CO)N4CCCCN(C(=O)c5ccncc5)C[C@@H]34)cc2)cc1` gave SIRT5 inh inactive, DENV2 CPE 59.1 and ERp5 block inactive.
For COc1ccc2c3c(n(C)c2c1)[C@@H](CO)NCC31CN(Cc2cc(F)ccc2F)C1 the results were DENV2 CPE 31.
CCCNC(=O)N1C[C@@H]2N[C@H](C1)C2c1ccc(-c2ccccc2C)cc1 (stereo not given in full) was read as DENV2 CPE 27.
`C/C=C/c1ccc([C@@H]2[C@@H](CO)N(C(C)=O)C23CN(C(=O)c2cnccn2)C3)cc1` gave SIRT5 inh inactive, DENV2 CPE inactive and ERp5 block inactive.
For COCC(=O)N1[C@H](CO)[C@H](c2ccc(C#Cc3ccccc3F)cc2)[C@@H]1C#N the results were SIRT5 inh inactive, DENV2 CPE inactive and ERp5 block inactive.
O=C(CN1CCOCC1)N1CC[C@H]2[C@H](CO)Nc3ccc(-c4ccc(F)cc4)cc3[C@H]21 was read as SIRT5 inh 34, DENV2 CPE inactive and ERp5 block inactive.
`COc1ccccc1-c1nnc(NC(=O)c2ccc(S(=O)(=O)N3CCCC3)cc2)o1` gave SIRT5 inh inactive, DENV2 CPE inactive, PDI inh inactive, ERp5 block inactive and Rtt109 Vps75 inactive.
O=C(C[C@@H]1C[C@H]2c3cc(NC(=O)NC4CCCC4)ccc3O[C@H]2[C@@H](CO)O1)NCc1ccccn1 was read as SIRT5 inh inactive, DENV2 CPE inactive and ERp5 block inactive.
Screening C[C@H]1CN([C@@H](C)CO)C(=O)c2cc(NC(=O)CCC(F)(F)F)ccc2O[C@@H]1CN(C)C(=O)Nc1ccc(F)cc1 returned SIRT5 inh inactive, DENV2 CPE inactive and ERp5 block inactive.
For C[C@@H]1CCCCO[C@@H](CN(C)C(=O)CCC(F)(F)F)[C@H](C)CN([C@H](C)CO)C(=O)c2cc(NC(=O)c3ccncc3)ccc2O1 the results were SIRT5 inh inactive, DENV2 CPE 21 and ERp5 block inactive.
`Cc1cc(C)cc(N(C(=O)c2csnn2)C(C(=O)NC(C)(C)C)c2ccccn2)c1` (stereo not given) gave SIRT5 inh 26, PDI inh inactive, ERp5 block inactive and Rtt109 Vps75 inactive.
O=[N+]([O-])c1cnccc1Nc1ccc(F)cc1 was read as PDI inh inactive and Rtt109 Vps75 inactive.
`COc1cccc(C(=O)N2C(C(C)C)COc3cc(Br)ccc3S2(=O)=O)c1` (stereo not given) gave SIRT5 inh inactive, DENV2 CPE inactive, PDI inh inactive and ERp5 block inactive.
Screening CC(=O)c1cccc(S(=O)(=O)N2CCC(C(=O)O)CC2)c1 returned PDI inh inactive, ERp5 block inactive and Rtt109 Vps75 58.
For C[C@@H]1CCCCO[C@@H](CN(C)CC2CCCCC2)[C@H](C)CN([C@H](C)CO)C(=O)c2cc(NC(=O)Cc3ccccc3)ccc2O1 the results were SIRT5 inh inactive, DENV2 CPE inactive and ERp5 block inactive.
For C[C@H]1CCCCO[C@H](CN(C)S(=O)(=O)c2ccc(Cl)cc2)[C@@H](C)CN([C@@H](C)CO)C(=O)c2cc(NS(=O)(=O)c3ccccc3)ccc2O1 the results were SIRT5 inh 28, DENV2 CPE inactive and ERp5 block inactive.
`COc1ccc2c(c1)/C(=C/c1cc(OC)c(OC)c(OC)c1)C(=O)N2` gave SIRT5 inh inactive, DENV2 CPE 29.5, PDI inh inactive, ERp5 block inactive and Rtt109 Vps75 inactive.
For CC(C)(C)OC(=O)N(CCc1ccccc1)Cc1ccccc1OCc1ccc(NC(=O)C2CCC2)cc1 the results were SIRT5 inh inactive, DENV2 CPE inactive, PDI inh inactive, ERp5 block inactive and Rtt109 Vps75 inactive.
Screening COc1ccccc1/C=C1\C(=O)Nc2ccccc21 returned SIRT5 inh 15.5, DENV2 CPE inconclusive, PDI inh inactive, ERp5 block inactive and Rtt109 Vps75 inactive.
`C[C@H](CO)N1C[C@H](C)[C@H](CN(C)Cc2ccc(C(=O)O)cc2)Oc2ccc(NC(=O)CCC(F)(F)F)cc2CC1=O` gave SIRT5 inh inactive, DENV2 CPE inactive and ERp5 block inactive.
C[C@H]1CN([C@@H](C)CO)C(=O)c2cc(NC(=O)Nc3ccc4c(c3)OCO4)ccc2O[C@@H]1CN(C)C(=O)NC1CCCCC1 was read as SIRT5 inh 16, DENV2 CPE inconclusive and ERp5 block inactive.
`C[C@H]1CCCCO[C@@H](CN(C)Cc2ccc(C(F)(F)F)cc2)[C@@H](C)CN([C@@H](C)CO)C(=O)c2cc(NS(=O)(=O)c3ccc(Cl)cc3)ccc2O1` gave SIRT5 inh 16, DENV2 CPE inconclusive and ERp5 block inactive.
Screening CCN(CC)C(=O)[C@H]1CC(CC(=O)NC/C=C(\C)CCC=C(C)C)C(=O)N2CCc3c([nH]c4ccc(OC)cc34)[C@]12C (stereo not given in full) returned SIRT5 inh inactive, DENV2 CPE 40.4, PDI inh inactive, ERp5 block inactive and Rtt109 Vps75 inactive.
`O=C(Nc1nnc(-c2ccco2)o1)c1ccc(S(=O)(=O)N2CCCC2)cc1` gave SIRT5 inh inactive, DENV2 CPE inactive, PDI inh inactive, ERp5 block inactive and Rtt109 Vps75 inactive.
`CC(C)(C)C(=O)Nc1sc2c(c1C(=O)Nc1ccccn1)CCCC2` gave SIRT5 inh 18, DENV2 CPE inactive, PDI inh inactive, ERp5 block inactive and Rtt109 Vps75 inactive.
Screening COc1ccc(NC(=O)N(C)C[C@@H]2OCCCC[C@@H](C)Oc3ccc(NC(=O)c4ccncc4)cc3C(=O)N([C@@H](C)CO)C[C@H]2C)cc1 returned DENV2 CPE 41.
For Cc1ccc([C@H]2N[C@]3(CCCN(Cc4cccn4C)C3=O)[C@H]3C(=O)N(Cc4ccccc4)C(=O)[C@@H]23)cc1 the results were SIRT5 inh inactive, DENV2 CPE inactive, PDI inh inactive and ERp5 block inactive.
Screening CO[C@@H]1CN(C)C(=O)c2cc(NC(=O)c3cnccn3)ccc2OC[C@@H](C)N(CCC(F)(F)F)C[C@H]1C returned SIRT5 inh inactive, DENV2 CPE inactive and ERp5 block inactive.
